Measured values as given in PubChem BioAssay AID463173 (ICCB-Longwood Screening Facility, Harvard Medical School, 2010).
Hit rate of the full screen: of about 52,000 compounds, about 4,300 (8.3%) were called active. Cut-off read from the data, not from the text of the source: active = survival mostly below about 52% (no sharp cut-off); inactive = mostly above about 56%. Many of the other results were omitted from the sample, so actives are more common in it than they were.

What follows are compounds tested on DeltatarO mutant (assay: growth inhibition of S. aureus wild type versus tarO mutant, primary screen, teichoic acid synthesis inhibitors, RN4220, OD600 (AID 463173)). Conditions: OD600, 18 h, stronger effect = lower value, screened at 18.75 µg/mL (by protocol).

| SMILES | survival |
| --- | --- |
| CCOC(=O)c1c(NC(=O)c2cc(-c3ccc(OC)c(OC)c3)on2)sc2c1CCCC2 | 52% (inactive) |
| CSc1cccc(NS(=O)(=O)c2cn(C)c(C)n2)c1 | 75% (inactive) |
| CC(=O)c1cccc(NC(=O)c2oc3c(c2C)-c2nn(Cc4ccc(Cl)cc4)cc2CC3)c1 | 64% (inactive) |
| COc1ccc(CCN2C(=O)N(c3ccc(F)cc3)C(=O)C2CC(=O)Nc2ccccc2)cc1OC (stereo not drawn) | 76% (inactive) |
| Cc1cc(OCC(=O)Nc2cc(-c3nc4ncccc4o3)ccc2C)ccc1Cl | 50% (inactive) |
| Cc1c(NC(=O)c2cc(=O)c3ccccc3o2)c(=O)n(-c2ccccc2)n1C | 67% (inactive) |
| CSc1ncc(C(=O)NCc2ccc(C)cc2)c(C)n1 | 69% (inactive) |
| Cc1ccc(N2CC(c3nnc(NC(=O)c4ccco4)s3)CC2=O)cc1Cl (stereo not drawn) | 77% (inactive) |
| CC1(C)C(=O)N(CC(=O)Nc2ccc(Br)cc2F)c2ccccc21 | 89% (inactive) |
| COc1cccc(CN(C(=O)c2cccc(C)c2)C2CCS(=O)(=O)C2)c1 (stereo not drawn) | 65% (inactive) |
| CCOc1ccccc1N1CCN(C(=O)C2CCN(Cc3ccc(OC)cc3)CC2)CC1 | 98% (inactive) |
| Cc1c(NC(=O)c2cc(=O)c3cc(Cl)ccc3o2)c(=O)n(-c2ccccc2)n1C | 43% (active) |
| Cc1ccc2cc3cc(C(=O)N(C)c4ccccc4C)oc3nc2c1 | 53% (active) |
| Cc1ccc(C(=O)N2c3ccc(C)cc3C(C)(c3ccccc3)CC2(C)C)cc1 (stereo not drawn) | 4% (active) |
| COc1ccc(OC)c(/C=C(/C#N)c2nc(-c3ccc(-c4ccccc4)cc3)cs2)c1 | 52% (inactive) |
| N#Cc1nc(-c2ccc(COc3ccc(Cl)cc3)o2)oc1N1CCN(c2ccccc2)CC1 | 64% (inactive) |
| CCc1ccc2[nH]c(=O)c(C(c3nnnn3C3CCCC3)N(Cc3ccccc3)Cc3ccco3)cc2c1 (stereo not drawn) | 104% (inactive) |
| Cc1ccc(NC(=O)CSc2nc3ccccc3n2CC(=O)N2CCC(C)CC2)cc1C | 17% (active) |
| O=C(Cn1c(=O)n(CCc2ccccc2)c(=O)c2c3c(sc21)CCCC3)Nc1ccc(F)c(F)c1 | 84% (inactive) |
| Cc1ccc(-c2noc(CN(C3CCCCC3)S(=O)(=O)c3ccc(C)cc3)n2)cc1 | 62% (inactive) |
| Cc1ccc(NC(=O)Cn2c(=O)ccc3cc(S(=O)(=O)N4CCC(C)CC4)ccc32)cc1Cl | 74% (inactive) |
| Cc1ccc(CNC(=O)c2nc(SCc3cccc(C)c3)ncc2Cl)cc1 | 117% (inactive) |
| Cc1ccc(OCc2ccc(-c3nc(C#N)c(NCc4cccnc4)o3)o2)cc1 | 51% (inactive) |
| Cc1ccc(-c2nnc(Nc3ccc(O)cc3)c3ccccc23)cc1S(=O)(=O)N1CCOCC1 | 65% (inactive) |

| SMILES | survival |
| --- | --- |
| Cc1ccc(N(Cc2cccs2)C(=O)c2ccc(OC(C)C)cc2)cc1 | 95% (inactive) |
| CCOC(=O)c1ccc(N2C(=O)c3[nH]nc(-c4ccccc4)c3C2c2ccc(C(C)C)cc2)cc1 (stereo not drawn) | 105% (inactive) |
| CCOC(=O)c1noc2ncn(CC(=O)Nc3ccc(F)cc3Cl)c(=O)c12 | -5% (active) |
| Cc1ccc2sc(N(Cc3cccnc3)C(=O)CCS(=O)(=O)c3ccccc3)nc2c1C | 6% (active) |
| CCOC(=O)c1ccccc1NC(=O)Nc1cc2c(cc1N1CCCC1)n(C)c(=O)n2C | 108% (inactive) |
| COc1ccc(CNC(=O)CCc2c(C)nn(-c3ccc(N4CCCC4)nn3)c2C)c(OC)c1 | 75% (inactive) |
| Cc1cccc(N2CCN(C(=O)C3CCCN(C(=O)c4cc5sccc5n4C)C3)CC2)c1C (stereo not drawn) | 53% (active) |
| COc1ccc(C)cc1NC(=O)c1c(C(=O)Nc2cccc(C)c2C)sc2nc(C)cc(=O)n12 | 61% (active) |
| CCOC(=O)c1cccc(NC(=O)c2cc(S(=O)(=O)N3CCCCCC3)cn2C)c1 | 74% (inactive) |
| COc1cc(Cl)c(C)cc1NC(=O)c1cn(C2CCCC2)c(=O)c2c1c1ccccc1n2C | 109% (inactive) |
| COc1cc(-c2cc3n(C)c(C)c(CCC(=O)NCc4ccccc4)c(=O)n3n2)cc(OC)c1OC | 92% (inactive) |
| CC(C)c1ccccc1NC(=O)CN(c1ccccc1)S(=O)(=O)N(C)C | 81% (inactive) |
| COc1ccc(Cl)cc1NC(=O)Cn1cnc2sc(C)c(S(=O)(=O)N3CCN(c4ccccc4OC)CC3)c2c1=O | 79% (inactive) |
| O=C(Nc1ccc(F)cc1Cl)n1ncc2cc(Cl)ccc21 | 13% (active) |
| COc1ccccc1NC(=O)c1c(C)cc(C)nc1SCC(=O)Nc1ccc(C)cc1 | 51% (inactive) |
| Cc1nc2c(C(=O)NCCc3ccccc3)c[nH]n2c(=O)c1Cc1ccccc1F | -13% (active) |
| O=C(NCCc1ccc(F)cc1)C(=O)NCC(c1ccco1)S(=O)(=O)c1cccs1 (stereo not drawn) | 66% (inactive) |
| O=C(Cn1cnc2c(cnn2-c2ccccc2)c1=O)c1ccccc1 | 55% (inactive) |
| Cc1nn(-c2ccccc2)c2sc(C(=O)NN=C3CCCC3)cc12 | 109% (inactive) |
| CCOc1ccc(NC(=O)CSc2nnc(-c3ccc(C)cc3)c(-c3ccc(C)cc3)n2)cc1 | 115% (inactive) |
| CCOC(=O)c1cc(NC(=O)c2ccc(C)cc2)c(=O)n2c1oc1ccccc12 | 52% (inactive) |
| Cc1ccc(NC(=O)CCCn2c3ccccc3c(=O)c3cc(C)ccc32)c(Br)c1 | 38% (active) |
| O=C(Nc1ccc(S(=O)(=O)N2CCC(c3nc4ccccc4s3)CC2)cc1)c1ccccc1 | 104% (inactive) |
| CCOC(=O)c1cc(-c2ccc(OC)c(S(=O)(=O)NC3CCCCC3)c2)on1 | 89% (inactive) |

| SMILES | survival |
| --- | --- |
| CCc1ccc(C(=O)c2cn(CC(=O)Nc3cccc(OC)c3)c3cc4c(cc3c2=O)OCO4)cc1 | 72% (inactive) |
| COc1ccc(CCNC(=O)c2ccc3c(c2)CCN3S(=O)(=O)c2ccc(Cl)cc2)cc1 | 50% (inactive) |
| Cc1cccc(Oc2nc3c(c(=O)n(C)c(=O)n3C)n2Cc2ccccc2)c1C | 53% (inactive) |
| Cc1ccc(-c2cc3ncc4c(n3n2)-c2cc(F)ccc2OC4)cc1 | 108% (inactive) |
| COc1ccc(-c2nnc(SCC#N)o2)cc1 | 74% (inactive) |
| Cc1ccc(-n2nnnc2CNC(=O)c2ccc(F)cc2)cc1C | 106% (inactive) |
| CCOc1ccc(NC(=O)c2cc3cc4ccc(C)cc4nc3o2)cc1 | 83% (inactive) |
| Cn1c(SCc2ccc(F)cc2)nc2ccc(C(=O)NCc3ccccc3)cc21 | 49% (inactive) |
| CC(=NCCCn1ccnc1)c1c(C(F)(F)F)[nH]n(-c2nc3ccccc3s2)c1=O | 120% (inactive) |
| CCN(c1ccccc1)c1nnc(NC(=O)Nc2cccc(Br)c2)s1 | 80% (inactive) |
| CCOC(=O)c1c(NC(=O)c2ccc(S(=O)(=O)N(C)C)cc2)sc2c1CCN(C)C2 | 75% (inactive) |
| O=C1c2ccccc2C(=O)N1COc1cccc2cccnc12 | 97% (inactive) |
| COc1cccc(C(=O)Nc2ccc3nc(SCc4ccc(C)cc4)sc3c2)c1 | 64% (inactive) |
| CCOC(=O)c1ccccc1NC(=O)CSc1nccn1Cc1ccco1 | 75% (inactive) |
| O=C(Nc1ccc(OC(F)(F)F)cc1)c1cc2c(=O)n3ccccc3nc2s1 | 87% (inactive) |
| O=C(NC1CC(=O)N(c2ccccc2)C1)C(c1ccccc1)c1ccccc1 (stereo not drawn) | 89% (inactive) |
| COc1ccc(OC)c(NC(=O)c2cc3c(s2)-c2ccccc2SC3)c1 | 65% (inactive) |
| COc1ccc(CC(CC(=O)O)C(=O)NCc2ccccc2)cc1 (stereo not drawn) | 81% (inactive) |
| CCOC(=O)c1c(NC(=O)c2ccc(C)cc2)sc2c1CCCCC2 | -2% (active) |
| O=C(CCS(=O)(=O)c1cc(Br)cc2c1N(C(=O)C1CC1)CC2)NCc1ccccc1Cl | 100% (inactive) |
| Cc1nc2nc(SCC(=O)O)nn2c(C)c1Cc1c(F)cccc1Cl | 93% (inactive) |
| CCSc1nn(CC(=O)Nc2cccc(CC)c2)c(N)c1S(=O)(=O)c1ccccc1 | 101% (inactive) |
| CCOc1ccc(NC(=O)N(C)CCc2c(C)nn(C)c2C)cc1 | 74% (inactive) |
| O=C(NCCc1ccc(Cl)cc1)c1ccc2c(c1)N(Cc1ccc(F)cc1Cl)C(=O)CS2 | 49% (inactive) |

| SMILES | survival |
| --- | --- |
| Cc1ccc(NC(=O)CN(C)S(=O)(=O)c2cnc[nH]2)cc1 | 102% (inactive) |
| CCOC(=O)c1ccc(NC(=O)c2nsc3ccccc23)cc1 | 60% (inactive) |
| COc1cccc(Cn2c(SCC(=O)N3CCN(c4ccc(F)cc4)CC3)nc3ccccc32)c1 | 66% (inactive) |
| COc1cccc(C(=O)NCc2nc(-c3ccccc3)no2)c1OC | 43% (active) |
| O=C(Nc1ccccc1C(F)(F)F)n1ncc2cc(Cl)ccc21 | 104% (inactive) |
| O=C(COc1ccccc1F)Nc1ccc2oc(-c3cccc(Cl)c3)nc2c1 | 102% (inactive) |
| COc1ccc(C(=O)CCC(=O)Nc2ccc(OC)c(Cl)c2)cc1 | 86% (inactive) |
| Cc1c(C(=O)N2CCCC2)oc2c1-c1nn(CC(=O)NC(C)c3ccccc3)cc1CC2 (stereo not drawn) | 72% (inactive) |
| O=C(CSc1n[nH]c(-c2ccc(F)cc2)n1)N1CCN(c2ccc(F)cc2)CC1 | -5% (active) |
| CCSc1oc(-c2ccc(F)cc2)nc1S(=O)(=O)c1ccc(C)cc1 | 45% (inactive) |
| Cc1ccc2c(=O)cc(C(=O)Nc3c(C(=O)c4ccccc4)oc4ccccc34)oc2c1 | 76% (inactive) |
| COc1cccc(NC(=O)/C(C#N)=C\c2cn(Cc3ccc(Cl)cc3)c3ccccc23)c1 | 77% (inactive) |
| CC1CCN(c2oc(-c3ccc(COc4ccc(Cl)cc4)o3)nc2C#N)CC1 | 81% (inactive) |
| O=C(c1cc2c(s1)-c1ccccc1OC2)N1CCN(c2ccc(F)cc2)CC1 | 59% (inactive) |
| CN(C)c1ccc(NC(=O)Cn2c(SCc3ccccc3F)nc3cccnc32)cc1 | 124% (inactive) |
| Cc1ccc(N(C(=O)Cn2nnc(-c3ccc(C)o3)n2)C(C(=O)NC2CCCCC2)c2ccc(F)cc2)c(C)c1 (stereo not drawn) | 66% (inactive) |
| Cc1ccc2nc(/C(C#N)=C/c3ccc(-c4ccc(C(=O)OC(C)C)cc4)o3)[nH]c2c1 | 36% (active) |
| CCOc1ccc(N2CC(c3nc4ccccc4n3CCCCOc3ccc(OC)cc3)CC2=O)cc1 (stereo not drawn) | 55% (inactive) |
| CCOC(=O)c1cnc2cc(C(F)(F)F)ccc2c1N1CCN(c2ccc(F)cc2)CC1 | 57% (inactive) |
| CCOCN(C(=O)Cn1c(CC(C)C)nc2ccccc21)c1c(C)cccc1CC | -12% (active) |
| COC(=O)CN1C(=O)CSc2ccc(S(=O)(=O)Nc3cccc(C)c3C)cc21 | 63% (inactive) |
